# Test results: ChEMBL document CHEMBL1961873, “Compounds: GSK PKIS; Assays: Nanosyn kinase panel” (2012)
# Where “and” joins values, the source holds several entries; their conditions need not be identical. Equal values may be shown once.
# Tests used:
# [1] = target: Tyrosine-protein kinase SYK (Homo sapiens) (UniProt P43405); details: at 1 µM
# [2] = target: T1, Tyrosine-protein kinase Tec (Homo sapiens) (UniProt P42680); details: at 0.1 µM
# T1 sequence (whole entry): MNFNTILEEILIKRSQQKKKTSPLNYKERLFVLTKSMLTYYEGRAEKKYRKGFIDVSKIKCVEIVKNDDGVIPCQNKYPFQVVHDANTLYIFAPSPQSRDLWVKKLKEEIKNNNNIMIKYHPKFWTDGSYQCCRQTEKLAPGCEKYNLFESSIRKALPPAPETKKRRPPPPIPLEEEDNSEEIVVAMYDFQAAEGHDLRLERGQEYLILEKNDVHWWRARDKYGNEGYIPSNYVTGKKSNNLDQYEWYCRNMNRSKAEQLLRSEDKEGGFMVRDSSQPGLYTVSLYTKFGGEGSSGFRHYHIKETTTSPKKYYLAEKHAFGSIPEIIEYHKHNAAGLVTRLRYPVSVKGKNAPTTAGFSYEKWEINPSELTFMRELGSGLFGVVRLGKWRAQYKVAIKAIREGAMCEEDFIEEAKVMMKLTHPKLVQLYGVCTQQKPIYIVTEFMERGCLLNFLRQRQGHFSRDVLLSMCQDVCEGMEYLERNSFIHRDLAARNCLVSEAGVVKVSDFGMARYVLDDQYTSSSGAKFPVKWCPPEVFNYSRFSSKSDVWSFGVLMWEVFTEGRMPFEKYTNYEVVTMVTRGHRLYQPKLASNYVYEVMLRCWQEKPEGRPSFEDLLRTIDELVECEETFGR
# [3] = target: T1, Tyrosine-protein kinase Tec (Homo sapiens); details: at 1 µM
# [4] = target: Angiopoietin-1 receptor (Homo sapiens) (UniProt Q02763); details: at 0.1 µM
# Chain of Angiopoietin-1 receptor (Homo sapiens) (Q02763 whole entry): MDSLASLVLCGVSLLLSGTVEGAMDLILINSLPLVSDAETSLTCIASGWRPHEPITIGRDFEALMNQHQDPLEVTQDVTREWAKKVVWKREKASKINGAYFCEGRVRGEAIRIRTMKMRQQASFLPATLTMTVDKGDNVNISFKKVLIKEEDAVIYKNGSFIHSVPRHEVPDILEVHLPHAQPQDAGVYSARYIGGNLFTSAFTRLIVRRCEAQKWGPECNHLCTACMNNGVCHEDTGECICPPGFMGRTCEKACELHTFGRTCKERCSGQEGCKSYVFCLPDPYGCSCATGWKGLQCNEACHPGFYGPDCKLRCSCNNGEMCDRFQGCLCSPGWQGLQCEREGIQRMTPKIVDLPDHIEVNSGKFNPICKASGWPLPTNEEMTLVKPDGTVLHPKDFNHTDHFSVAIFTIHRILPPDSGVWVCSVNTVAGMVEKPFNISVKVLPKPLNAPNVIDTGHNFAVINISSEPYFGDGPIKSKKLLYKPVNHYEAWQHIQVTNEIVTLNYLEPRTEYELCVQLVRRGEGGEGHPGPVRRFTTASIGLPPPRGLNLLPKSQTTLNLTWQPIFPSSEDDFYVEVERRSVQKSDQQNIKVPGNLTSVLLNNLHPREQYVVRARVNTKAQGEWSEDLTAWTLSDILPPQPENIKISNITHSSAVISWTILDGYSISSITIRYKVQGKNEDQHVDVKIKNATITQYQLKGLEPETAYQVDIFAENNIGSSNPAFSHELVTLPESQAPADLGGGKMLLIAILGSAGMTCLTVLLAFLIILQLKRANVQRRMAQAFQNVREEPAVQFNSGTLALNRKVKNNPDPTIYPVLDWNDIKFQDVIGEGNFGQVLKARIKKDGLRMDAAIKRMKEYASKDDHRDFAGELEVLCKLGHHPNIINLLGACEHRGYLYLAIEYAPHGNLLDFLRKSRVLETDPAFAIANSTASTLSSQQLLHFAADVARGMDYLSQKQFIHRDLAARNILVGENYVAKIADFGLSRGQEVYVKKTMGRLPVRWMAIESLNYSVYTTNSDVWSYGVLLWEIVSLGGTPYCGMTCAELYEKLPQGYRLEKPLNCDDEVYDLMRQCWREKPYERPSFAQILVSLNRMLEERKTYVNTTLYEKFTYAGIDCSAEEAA
# [5] = target: Angiopoietin-1 receptor (Homo sapiens) (UniProt Q02763); details: at 1 µM
# [6] = target: T2, Non-receptor tyrosine-protein kinase TNK1 (Homo sapiens) (UniProt Q13470); details: at 0.1 µM
# T2 sequence (whole entry): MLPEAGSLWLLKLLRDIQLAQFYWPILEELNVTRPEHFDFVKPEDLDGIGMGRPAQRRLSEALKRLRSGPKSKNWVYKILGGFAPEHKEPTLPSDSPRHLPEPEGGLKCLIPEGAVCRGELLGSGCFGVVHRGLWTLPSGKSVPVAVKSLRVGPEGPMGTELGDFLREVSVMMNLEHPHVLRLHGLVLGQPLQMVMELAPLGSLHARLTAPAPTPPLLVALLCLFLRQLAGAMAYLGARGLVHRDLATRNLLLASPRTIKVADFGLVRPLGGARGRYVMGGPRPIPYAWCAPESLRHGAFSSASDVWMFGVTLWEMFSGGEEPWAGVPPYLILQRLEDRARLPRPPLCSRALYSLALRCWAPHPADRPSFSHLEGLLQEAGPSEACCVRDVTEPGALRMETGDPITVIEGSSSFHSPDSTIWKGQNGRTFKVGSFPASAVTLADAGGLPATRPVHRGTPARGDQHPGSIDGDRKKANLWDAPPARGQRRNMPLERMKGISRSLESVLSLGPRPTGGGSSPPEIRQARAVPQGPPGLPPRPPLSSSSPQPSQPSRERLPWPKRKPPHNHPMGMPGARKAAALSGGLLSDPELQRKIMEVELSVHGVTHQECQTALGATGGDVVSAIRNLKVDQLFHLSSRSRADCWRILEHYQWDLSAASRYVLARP
# [7] = target: T2, Non-receptor tyrosine-protein kinase TNK1 (Homo sapiens); details: at 1 µM
# [8] = target: Activated CDC42 kinase 1 (Homo sapiens) (UniProt Q07912); details: at 0.1 µM
# Chain of Activated CDC42 kinase 1 (Homo sapiens) (Q07912 whole entry, looked up): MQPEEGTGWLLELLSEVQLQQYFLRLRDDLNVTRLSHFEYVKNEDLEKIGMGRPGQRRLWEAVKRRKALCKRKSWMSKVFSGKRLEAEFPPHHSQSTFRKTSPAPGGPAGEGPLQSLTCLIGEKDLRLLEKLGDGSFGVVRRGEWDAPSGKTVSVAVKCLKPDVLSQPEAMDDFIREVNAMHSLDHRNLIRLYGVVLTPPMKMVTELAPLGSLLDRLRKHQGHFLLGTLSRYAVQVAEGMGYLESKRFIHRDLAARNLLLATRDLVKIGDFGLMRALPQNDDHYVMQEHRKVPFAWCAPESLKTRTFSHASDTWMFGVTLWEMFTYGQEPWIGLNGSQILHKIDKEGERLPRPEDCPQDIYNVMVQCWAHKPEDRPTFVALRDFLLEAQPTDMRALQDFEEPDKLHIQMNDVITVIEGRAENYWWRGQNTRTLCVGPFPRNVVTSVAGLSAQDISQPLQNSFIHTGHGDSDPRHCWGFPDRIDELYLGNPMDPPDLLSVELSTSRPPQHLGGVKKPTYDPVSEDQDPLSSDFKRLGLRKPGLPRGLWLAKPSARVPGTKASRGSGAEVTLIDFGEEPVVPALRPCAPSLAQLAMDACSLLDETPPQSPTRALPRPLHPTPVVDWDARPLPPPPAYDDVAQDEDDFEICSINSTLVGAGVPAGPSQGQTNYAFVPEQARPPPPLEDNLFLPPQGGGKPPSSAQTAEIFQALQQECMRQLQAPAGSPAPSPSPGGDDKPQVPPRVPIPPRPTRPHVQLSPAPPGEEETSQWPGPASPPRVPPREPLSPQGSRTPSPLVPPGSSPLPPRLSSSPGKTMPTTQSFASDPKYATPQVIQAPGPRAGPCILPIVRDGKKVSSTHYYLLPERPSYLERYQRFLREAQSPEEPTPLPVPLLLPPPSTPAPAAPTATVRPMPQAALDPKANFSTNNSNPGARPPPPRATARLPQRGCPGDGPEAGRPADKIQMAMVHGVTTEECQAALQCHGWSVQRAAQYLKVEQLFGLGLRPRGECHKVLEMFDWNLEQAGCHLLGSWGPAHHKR
# [9] = target: Activated CDC42 kinase 1 (Homo sapiens) (UniProt Q07912); details: at 1 µM
# [10] = target: High affinity nerve growth factor receptor (Homo sapiens) (UniProt P04629); details: at 0.1 µM
# Chain of High affinity nerve growth factor receptor (Homo sapiens) (P04629 33-796 limits assumed): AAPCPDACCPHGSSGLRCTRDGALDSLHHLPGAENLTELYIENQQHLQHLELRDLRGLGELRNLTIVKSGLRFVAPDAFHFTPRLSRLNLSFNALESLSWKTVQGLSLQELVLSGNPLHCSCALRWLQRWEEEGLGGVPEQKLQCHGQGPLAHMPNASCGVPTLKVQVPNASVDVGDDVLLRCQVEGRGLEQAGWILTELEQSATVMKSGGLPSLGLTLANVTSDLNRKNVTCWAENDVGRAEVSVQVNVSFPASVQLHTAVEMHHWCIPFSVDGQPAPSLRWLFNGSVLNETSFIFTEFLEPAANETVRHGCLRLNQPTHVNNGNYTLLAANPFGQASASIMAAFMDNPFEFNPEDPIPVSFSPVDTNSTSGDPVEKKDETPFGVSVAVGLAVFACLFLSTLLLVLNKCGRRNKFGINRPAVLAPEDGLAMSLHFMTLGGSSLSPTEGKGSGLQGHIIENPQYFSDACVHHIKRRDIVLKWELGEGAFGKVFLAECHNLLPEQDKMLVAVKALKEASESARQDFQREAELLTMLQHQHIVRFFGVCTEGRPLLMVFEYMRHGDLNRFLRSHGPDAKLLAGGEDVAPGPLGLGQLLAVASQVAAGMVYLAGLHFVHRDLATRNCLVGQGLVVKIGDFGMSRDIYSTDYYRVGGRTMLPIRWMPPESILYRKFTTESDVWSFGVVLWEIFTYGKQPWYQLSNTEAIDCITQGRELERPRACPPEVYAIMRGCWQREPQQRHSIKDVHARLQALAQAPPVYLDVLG
# [11] = target: High affinity nerve growth factor receptor (Homo sapiens) (UniProt P04629); details: at 1 µM
# [12] = target: BDNF/NT-3 growth factors receptor (Homo sapiens) (UniProt Q16620); details: at 0.1 µM
# [13] = target: BDNF/NT-3 growth factors receptor (Homo sapiens) (UniProt Q16620); details: at 1 µM
# [14] = target: NT-3 growth factor receptor (Homo sapiens) (UniProt Q16288); details: at 0.1 µM
# Chain of NT-3 growth factor receptor (Homo sapiens) (Q16288 32-839 limits assumed): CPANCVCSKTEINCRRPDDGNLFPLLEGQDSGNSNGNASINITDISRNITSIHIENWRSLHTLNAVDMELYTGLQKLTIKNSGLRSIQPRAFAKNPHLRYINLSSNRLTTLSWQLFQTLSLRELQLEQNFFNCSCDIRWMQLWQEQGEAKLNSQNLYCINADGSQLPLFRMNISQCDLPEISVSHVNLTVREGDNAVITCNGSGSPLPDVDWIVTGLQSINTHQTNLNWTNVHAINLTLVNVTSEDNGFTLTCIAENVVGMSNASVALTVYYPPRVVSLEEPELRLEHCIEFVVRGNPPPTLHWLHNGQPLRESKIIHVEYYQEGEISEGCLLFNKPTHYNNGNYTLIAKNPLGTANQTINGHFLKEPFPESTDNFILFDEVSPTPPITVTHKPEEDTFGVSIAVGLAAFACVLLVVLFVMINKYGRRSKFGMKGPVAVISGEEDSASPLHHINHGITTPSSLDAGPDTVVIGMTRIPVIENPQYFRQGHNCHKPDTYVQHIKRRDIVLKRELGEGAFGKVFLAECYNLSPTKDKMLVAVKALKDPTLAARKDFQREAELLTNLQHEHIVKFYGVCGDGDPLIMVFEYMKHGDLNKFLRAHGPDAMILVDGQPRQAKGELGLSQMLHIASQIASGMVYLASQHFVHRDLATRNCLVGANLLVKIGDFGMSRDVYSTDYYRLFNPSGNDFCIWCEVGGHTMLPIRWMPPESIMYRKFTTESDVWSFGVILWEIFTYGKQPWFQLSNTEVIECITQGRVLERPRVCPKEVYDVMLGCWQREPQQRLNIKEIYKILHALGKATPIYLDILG
# [15] = target: NT-3 growth factor receptor (Homo sapiens) (UniProt Q16288); details: at 1 µM
# [16] = target: T3, Tyrosine-protein kinase TXK (Homo sapiens) (UniProt P42681); details: at 0.1 µM
# T3 sequence (whole entry): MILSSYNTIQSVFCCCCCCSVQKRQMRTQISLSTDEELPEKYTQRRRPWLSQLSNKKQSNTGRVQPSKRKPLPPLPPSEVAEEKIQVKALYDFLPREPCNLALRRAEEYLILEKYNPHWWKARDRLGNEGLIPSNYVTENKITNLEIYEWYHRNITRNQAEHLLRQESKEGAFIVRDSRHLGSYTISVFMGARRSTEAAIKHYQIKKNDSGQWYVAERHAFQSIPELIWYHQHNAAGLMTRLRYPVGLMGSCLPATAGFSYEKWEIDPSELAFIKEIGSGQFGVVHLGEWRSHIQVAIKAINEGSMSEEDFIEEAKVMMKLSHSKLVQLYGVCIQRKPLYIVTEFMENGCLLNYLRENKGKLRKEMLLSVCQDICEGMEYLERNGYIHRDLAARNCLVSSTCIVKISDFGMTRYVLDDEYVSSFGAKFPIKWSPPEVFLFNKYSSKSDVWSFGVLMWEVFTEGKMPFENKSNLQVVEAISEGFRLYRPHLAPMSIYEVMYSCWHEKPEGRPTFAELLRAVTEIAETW
# [17] = target: T3, Tyrosine-protein kinase TXK (Homo sapiens); details: at 1 µM
# [18] = target: Non-receptor tyrosine-protein kinase TYK2 (Homo sapiens) (UniProt P29597); details: at 0.1 µM;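 note: each value is a mean of the inhibition readings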
# Chain of Non-receptor tyrosine-protein kinase TYK2 (Homo sapiens) (P29597 whole entry): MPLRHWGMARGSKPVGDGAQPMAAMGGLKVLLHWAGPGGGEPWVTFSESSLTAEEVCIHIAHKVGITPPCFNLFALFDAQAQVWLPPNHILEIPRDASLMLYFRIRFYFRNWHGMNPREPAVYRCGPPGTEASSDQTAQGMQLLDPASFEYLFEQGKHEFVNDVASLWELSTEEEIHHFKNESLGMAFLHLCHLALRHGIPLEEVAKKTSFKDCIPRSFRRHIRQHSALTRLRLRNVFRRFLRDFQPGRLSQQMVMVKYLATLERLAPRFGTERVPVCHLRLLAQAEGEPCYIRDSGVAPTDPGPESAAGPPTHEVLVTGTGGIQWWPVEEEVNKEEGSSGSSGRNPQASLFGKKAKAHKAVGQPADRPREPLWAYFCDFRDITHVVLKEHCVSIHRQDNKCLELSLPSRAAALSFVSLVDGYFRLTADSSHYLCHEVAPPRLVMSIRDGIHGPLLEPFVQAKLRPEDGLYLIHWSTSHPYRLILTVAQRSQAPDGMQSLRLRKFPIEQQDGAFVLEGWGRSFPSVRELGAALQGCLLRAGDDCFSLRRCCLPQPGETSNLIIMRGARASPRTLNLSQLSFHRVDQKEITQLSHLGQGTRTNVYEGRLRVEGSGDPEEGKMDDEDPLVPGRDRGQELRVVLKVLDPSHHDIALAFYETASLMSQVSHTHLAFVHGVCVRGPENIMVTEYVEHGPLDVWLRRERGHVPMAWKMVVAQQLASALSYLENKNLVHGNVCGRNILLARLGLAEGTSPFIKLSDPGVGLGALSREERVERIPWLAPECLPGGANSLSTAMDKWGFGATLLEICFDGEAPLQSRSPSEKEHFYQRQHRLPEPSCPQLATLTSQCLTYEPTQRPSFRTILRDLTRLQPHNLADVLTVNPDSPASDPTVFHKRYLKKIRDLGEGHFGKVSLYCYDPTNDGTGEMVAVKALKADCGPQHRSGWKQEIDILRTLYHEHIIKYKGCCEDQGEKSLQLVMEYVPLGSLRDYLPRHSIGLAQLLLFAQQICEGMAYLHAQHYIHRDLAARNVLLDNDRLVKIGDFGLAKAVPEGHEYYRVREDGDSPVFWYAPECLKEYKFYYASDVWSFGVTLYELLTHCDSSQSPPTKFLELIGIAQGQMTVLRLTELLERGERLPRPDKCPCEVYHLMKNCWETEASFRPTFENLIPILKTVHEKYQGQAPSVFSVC
# [19] = target: T4, Dual specificity protein kinase TTK (Homo sapiens) (UniProt P33981); details: at 1 µM;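 note: reported figures are mean TTK inhibition at 1 µM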
# T4 sequence (whole entry): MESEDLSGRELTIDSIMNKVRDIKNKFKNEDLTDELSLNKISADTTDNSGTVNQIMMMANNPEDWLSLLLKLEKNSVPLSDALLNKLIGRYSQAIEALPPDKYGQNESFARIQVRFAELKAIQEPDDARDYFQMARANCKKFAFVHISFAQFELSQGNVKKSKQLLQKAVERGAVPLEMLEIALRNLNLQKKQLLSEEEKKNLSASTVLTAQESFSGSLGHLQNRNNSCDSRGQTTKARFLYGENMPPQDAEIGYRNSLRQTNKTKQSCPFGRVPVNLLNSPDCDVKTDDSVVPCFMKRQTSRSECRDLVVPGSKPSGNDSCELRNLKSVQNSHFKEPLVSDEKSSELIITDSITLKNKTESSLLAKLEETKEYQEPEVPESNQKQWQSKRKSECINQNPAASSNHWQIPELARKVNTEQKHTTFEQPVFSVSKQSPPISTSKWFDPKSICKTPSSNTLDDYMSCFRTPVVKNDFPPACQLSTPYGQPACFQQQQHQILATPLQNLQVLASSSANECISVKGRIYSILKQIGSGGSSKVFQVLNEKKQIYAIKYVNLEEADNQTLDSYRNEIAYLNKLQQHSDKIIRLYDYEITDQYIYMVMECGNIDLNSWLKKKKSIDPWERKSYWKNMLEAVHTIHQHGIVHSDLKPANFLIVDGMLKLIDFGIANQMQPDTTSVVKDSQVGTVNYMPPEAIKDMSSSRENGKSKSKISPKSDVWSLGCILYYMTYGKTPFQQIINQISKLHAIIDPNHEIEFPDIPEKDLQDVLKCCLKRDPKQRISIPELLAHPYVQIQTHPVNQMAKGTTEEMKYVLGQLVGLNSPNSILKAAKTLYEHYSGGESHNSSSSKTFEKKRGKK
# [20] = target: T5, Aurora kinase A (Homo sapiens) (UniProt O14965); details: at 0.1 µM;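 note: each reported value is a mean percent inhibition of Aurora-A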
# T5 sequence (whole entry): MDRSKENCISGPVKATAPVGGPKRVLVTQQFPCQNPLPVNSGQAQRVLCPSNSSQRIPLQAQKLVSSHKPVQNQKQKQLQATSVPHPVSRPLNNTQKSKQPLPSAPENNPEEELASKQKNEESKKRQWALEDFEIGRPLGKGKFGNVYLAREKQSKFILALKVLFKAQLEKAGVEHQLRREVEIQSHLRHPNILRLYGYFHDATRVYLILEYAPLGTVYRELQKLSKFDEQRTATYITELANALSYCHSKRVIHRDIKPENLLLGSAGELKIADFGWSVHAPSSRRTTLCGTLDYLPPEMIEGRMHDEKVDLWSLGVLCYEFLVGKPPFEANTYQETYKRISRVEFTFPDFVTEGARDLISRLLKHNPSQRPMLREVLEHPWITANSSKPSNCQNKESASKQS
Compound,inhibition [1],inhibition [2],inhibition [3],inhibition [4],inhibition [5],inhibition [6],inhibition [7],inhibition [8],inhibition [9],inhibition [10],inhibition [11],inhibition [12],inhibition [13],inhibition [14],inhibition [15],inhibition [16],inhibition [17],inhibition [18],inhibition [19],inhibition [20]
CS(=O)(=O)CCNCc1ccc(-c2ccc3ncnc(Nc4ccc(OCc5cccc(C(F)(F)F)c5)cc4)c3c2)o1,-0.03%,6.62%,4.52%,3.37%,4.84%,0.64%,5.33%,0.49%,0.96%,2.16%,7.21%,4.9%,17.5%,3%,10.1%,5.9%,5.59%,-2.56%,8.3%,3.79%
O=C1Nc2ccccc2/C1=C1\CCc2cc(O)ccc21,-3.48%,5.96%,10.2%,4.53%,7.58%,11.5%,45.2%,0.75%,1.9%,18.6%,70.6%,28.6%,78%,28%,77.5%,2.88%,8.68%,-2.35%,31.4%,8.42%
COC(=O)Nc1nc2ccc(Oc3ccc(NC(=O)Nc4cc(C(F)(F)F)ccc4F)cc3)cc2s1,0.26%,1.25%,-0.83%,50.8%,78%,11.5%,27.2%,0.46%,1.35%,24.2%,81.5%,24.9%,61%,25.7%,88.5%,1.96%,2.35%,-0.09%,9.84%,1.12%
Nc1nccc(-c2c(-c3ccc(F)cc3)ncn2C2CCNCC2)n1,-2.74% and 1.45%,-2.4% and 0.94%,-2.93% and 2.08%,-0.35% and 2.75%,1.51% and 1.25%,-6.18% and -1.13%,-2.86% and -0.41%,-1.87% and 0.84%,-2.1% and 1.2%,-1.68% and 4.53%,-2.46% and 2.61%,-1.2% and 0.85%,-0.92% and 0.76%,-2.82% and 1.09%,-1.78% and 1.96%,-1.02% and 1.02%,-0.81% and 3.65%,0.9% and -0.21%,-1.76% and -0.14%,-4.27% and 0.74%
COc1c(C(N)=O)cc(-c2ccc(Cl)cc2)cc1-c1ccc(S(N)(=O)=O)cc1,4.05%,7.49%,3.79%,5.29%,7.54%,2.66%,3.9%,1.22%,3.03%,4.76%,4.22%,2.88%,3.12%,2.54%,2.2%,9.73%,4.4%,-0.68%,12.9%,2.86%
CNC(=O)c1sc(-n2cnc3cc(OC)c(OC)cc32)cc1OCc1ccccc1C(F)(F)F,-4%,1.74%,9.64%,2.19%,9.86%,4.58%,29.1%,1.43%,4.41%,1.34%,4.9%,1.8%,4.02%,3.06%,6.32%,5.54%,11.5%,-2.35%,7.09%,3.14%
N#Cc1ccc2c(-c3ccnc(NC4CC4)n3)c(-c3ccc(F)cc3)nn2c1,-1.91%,-0.44%,3.17%,1.54%,3.72%,-0.18%,1.77%,0.77%,1.6%,-1.05%,-2.02%,0.12%,0.68%,-1.35%,-1.48%,0.94%,12.3%,0.53%,3.53%,0.84%
OCCCNc1nccc(-c2c(-c3ccc(F)cc3)nn3cc(C(F)(F)F)ccc23)n1,0.36%,3.37%,5.41%,2.38%,5.06%,0.14%,3.92%,0.22%,1.57%,3.24%,1.07%,1.2%,1.1%,2.9%,2.72%,4.77%,6.39%,-6.14%,4.7%,0.87%
NC(=O)c1ccc2c(-c3ccnc(NCCCO)n3)c(-c3ccc(F)cc3)nn2c1,-0.6%,5.81%,16.1%,5.27%,6.83%,4.67%,2.83%,0.88%,5%,3.75%,2.24%,3.11%,2.83%,3.99%,2.98%,9.73%,38.4%,-3.98%,12.1%,1.36%
NS(=O)(=O)c1cccc(N/C=C2\C(=O)Nc3ccccc32)c1,-1.66%,4.94%,7.41%,4.12%,8.33%,3.06%,5.85%,0.36%,1.26%,4.69%,16.2%,6.02%,32.9%,6.86%,32.3%,4.29%,6.83%,-2.94%,21.3%,7.85%
CS(=O)(=O)CCNCc1ccc(-c2ccc3ncnc(Nc4ccc(OCc5ccccc5)cc4)c3c2)o1,-0.71%,1.49%,7.43%,1.24%,4.15%,3.51%,16.6%,1.73%,2.69%,1.91%,2.55%,2.66%,4.99%,3.88%,5.1%,0.48%,3.39%,-1.78%,7.19%,3.51%
CCOc1ccc2c(-c3ccnc(Nc4cc(OC)cc(C(F)(F)F)c4)n3)cnn2n1,-0.62%,2.25%,7.24%,7.37%,13.5%,2.46%,12.4%,0.16%,1.19%,0.62%,3.16%,-1.33%,3.13%,-1.23%,4.94%,0.98%,3.69%,-2.65%,8.93%,0.65%
COc1cc(N2CCN(C(C)C)CC2)ccc1Nc1nc(Nc2cccc3ncccc23)c2cc[nH]c2n1,-0.52%,0.93%,-0.14%,3.15%,7.32%,0.11%,22.3%,1.12%,13.2%,1.86%,1.49%,0.73%,0.22%,0.87%,0.74%,0.48%,3.98%,-4.59%,69.5%,0.64%
